Shown is part of a subset that was picked to be rich in hits.
MARV entry inh: blocks Marburg virus binding to or entry into cells; 1.8% of 300,000 active; Marburg virus pseudotyped entry inhibition, cell reporter; Potency, µM (doses to about 37.8 µM), without a hit: top-dose activity change, negative = inhibition, actives largely listed as inhibitors; calls by dose curve; tested in HEK293 cells; also: potency is read from the fitted curve at half-maximal effect; % is scaled to controls: 0 for no effect and ±100 for the full control effect
Lassa entry inh: blocks Lassa virus binding to or entry into cells; Lassa virus pseudotype entry inhibition, cell reporter; Potency, µM (titrated, usually from 37.9 µM), for inactives: at the highest dose activity change, negative = inhibition, usual class: inhibitors; 1.2% of 300,000 active; calls by dose curve; tested in HEK293 cells; also: potency is read from the fitted curve at half-maximal effect; % is scaled to controls: 0 for no effect and ±100 for the full control effect; nearly all actives have a fitted effect of over 50% in size
AMA1-RON2 inh: AMA1-RON2 (P. falciparum) interaction inhibition. AlphaScreen AMA1-biotinylated RON2 peptide binding. AID 720542. Potency, µM (top dose mostly 58.2 µM), without a hit: top-dose activity change, negative = inhibition, actives largely listed as inhibitors. 0.2% of 360,000 active; active = well fitted inhibition curve with a large enough effect; inconclusive = small, poorly fitted or top-dose-only effect; inactive = no such curve, though single readings can be large or run the other way;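 also: potency is read from the fitted curve at half-maximal effect; 0% = vehicle wells and -100% = peptide control; nearly all actives have a fitted effect of over 45% in size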
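AMA1 (3D7) with his tag at 25 nM final met compounds first, then biotinylated RON2 peptide at 25 nM; detection used donor plus acceptor beads, 10 µg/mL apiece, read by AlphaScreen after 30 min at room temperature.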
Shiga toxin inh: blocks Shiga toxin action in Vero cells; Vero cells, Shiga toxin protein synthesis inhibition reporter; inhibition, % at 38.7 µM; 9.2% of 290,000 active; in the data active = inhibition mostly above about 28%, no sharp cut-off; inactive = mostly below about 43%; also: 0% is about no effect
Cycloheximide cs: counter-screen hit for Shiga toxin inhibitors, cycloheximide. cell reporter, cycloheximide protein synthesis inhibition counterscreen. 12% of 300,000 active. max response, %. AID 2314; in the data active = max response mostly above about 13%, no sharp cut-off; inactive = mostly below about 14%; also: read at 38.3 µM for the half of the compounds with a filed dose; 0% is about no effect
An asterisk follows results filed as active; ? = inconclusive; · = no result shown; + = active, no number; [ ] = remark or other dose.

SMILES	MARV entry inh	Lassa entry inh	AMA1-RON2 inh	Shiga toxin inh	Cycloheximide cs
CCOc1ccc(C(=O)Nc2cccc(-c3nc4cccnc4o3)c2)cc1Cl	8%	26µM*	-6%	-6	-4
Cc1nc2c(o1)CCc1ccccc1[C@H]2N1CCN(C)CC1	-15%	·	·	·	·
Cc1cc(C)nc(SCNC(=O)c2ccc(F)cc2)n1	1%	-14%	3%	-4	-4
Cc1cccc(N(CC(=O)NC2CCCC2)C(=O)CNC(=O)c2ccco2)c1C	-8%[46.1 µM]	-13%[46.1 µM]	-3%	-9	-2
CCc1nnc(NS(=O)(=O)c2ccc(N/C=C\C(=O)c3cccc(OC)c3)cc2)s1	-11%[14.2 µM]	-7%	-9%	72*	32*
COC(=O)c1ccc(Nc2cc(C)nc3ccc(C)cc23)cc1	13µM*	?	-13%	-22	-5
CC(=O)Oc1cccc2c1C(=O)C1CC=CC(OC(C)=O)C1C2=O (centres undefined)	?	-14%	32µM*	·	·
Cc1ccccc1CNC(=O)CCSCc1cnn(-c2ccccc2)c1-n1cccc1	-16%[46.1 µM]	-12%[46.1 µM]	·	·	·
Cc1cccc(C)c1NC(=O)CN(C)C(=O)c1ccc(COc2ccccc2)cc1	1%	-17%	-10%	40	20*
COc1ccc(OC)c(C2C=C(c3ccc(C)c(C)c3)Nc3nnnn32)c1 (centres undefined)	?	5µM*	1%	-11	-1
CCCCn1nnc(NC(=O)c2ccco2)n1	?	?	3%	13*	26*
COc1ccc(OC)c(NC(=O)CNC(=O)Cn2cnc3ccccc3c2=O)c1	0.71µM*	-4%	10%	-3	-2
Cc1nc2c(OCc3cccc(Cl)c3)cccn2c1N(C)Cc1cccs1	·	·	-14%	·	·
O=C(CCCN1C(=O)/C(=C/c2cccs2)SC1=S)NNC(=O)c1ccccc1O	5%	?	1%	-10	-1
COc1ccc(OCCSc2nnc(Cc3cccc4ccccc34)n2N)cc1	?	?	-17%	14	13
CCN(CC)c1nc2c(S(=O)(=O)c3ccc(C)cc3)nnn2c2ccsc12	·	8%[46.1 µM]	·	·	·
Cc1cc(N/N=C/c2ccccc2O)nc(-c2ccccc2O)n1	17%	18%	91%	46*	25*
Cc1ccc2oc(C(=O)N3CCN(Cc4nccn4C)CC3)c(C)c2c1	·	·	20%	9	10
CCN(CC)c1ccc(/C=C(/C#N)C(=O)NC(C)C)o1	28%[46.1 µM]	-7%	-19%	60*	26*
c1ccc(-c2noc(-c3ccncc3)n2)nc1	?	-12%	3%	69	34*
CNC(=S)N1CCC(NC(=O)C(Cc2ccccc2)NC(C)=O)CC1 (centres undefined)	-8%[46.1 µM]	11%[46.1 µM]	-6%	-19	-5
Cc1cccc(CNC(=O)C(=O)Nc2ccccc2C)c1	3%[46.1 µM]	-7%[46.1 µM]	·	·	·
O=C(NC1CCCC1)C(c1ccc(F)cc1)N(Cc1ccccc1Cl)C(=O)CCl (centres undefined)	?	-15%	4%	-4	-1
Cc1ccc(SCC(=O)c2c(C)[nH]c3ccccc23)cc1	22%	-26%	-1%	35	13*
CS(=O)(=O)c1cc([N+](=O)[O-])c(Sc2nc3ccccc3[nH]2)c([N+](=O)[O-])c1	13µM*	20%	-5%	3	15
SMILES	MARV entry inh	Lassa entry inh	AMA1-RON2 inh	Shiga toxin inh	Cycloheximide cs
CC(C)N(Cc1nccn1C)C(=O)c1ccc2oc(Cc3ccccc3)nc2c1	22%[46.1 µM]	-9%[46.1 µM]	14%	13	1
O=C1N=NC2=C1c1c3ccccc3c(O)n1CC2	4%[46.1 µM]	5%	5%	-6	-3
CC(C)C(=O)N[C@@H]1CCCN1C(=O)/C=C\c1ccccc1	-47%[14.2 µM]	·	·	·	·
Clc1ccc(-c2cnn3c(-c4ccncc4)ccnc23)cc1	·	·	2%	89*	35*
CNCCc1cnc(CCC(c2ccccc2)c2ccccc2)[nH]1	5.8µM*	?	·	·	·
Cc1cc(C)c(NC(=O)CSc2ncc(S(=O)(=O)c3ccc(C(C)(C)C)cc3)c(=O)[nH]2)c(C)c1	12%[46.1 µM]	·	·	·	·
CCC(C)n1c(=O)c2sccc2n2c(CCCC(=O)N3CCN(c4ccccc4)CC3)nnc12 (centres undefined)	·	-3%[46.1 µM]	·	·	·
CN(C)c1ccc(CNn2cnnc2SCc2ccccc2F)cc1	18%	29%	-19%	37*	25*
COc1ccccc1OCC(=O)Nc1ccc(NC(=O)COc2ccccc2OC)cc1	?	5%[46.1 µM]	14%	-8	6
CCOc1cc(C2Nc3ccccc3C(=O)N2c2ccccc2)c(Br)cc1OCC(=O)O (centres undefined)	16%	12%	-5%	19	-3
COc1ccc(NC(=O)Nc2nnc(C)s2)cc1	20%[46.1 µM]	30%[46.1 µM]	·	·	·

Bioassay records deposited in PubChem by National Center for Advancing Translational Sciences (NCATS).
